Source: paper PMC9911399, “Two distinct binding modes provide the RNA-binding protein RbFox with extraordinary sequence specificity”
Changes are numbered by the printed parent chain; changes in the protein carry UniProt numbers. In all, about 16,000 sequences were measured (“ka relative to ugcaugu”: median about 0.096, highest 2% from about 0.35 on). The sample as a whole holds a higher share of the highest values than the screen did.

T1: RBFOX1 RRM RbFoxmut (Fox-RRM*) (Homo sapiens, UniProt Q9NWB1 109-208, R118D;E147R;N151S;E152T)
T1 sequence: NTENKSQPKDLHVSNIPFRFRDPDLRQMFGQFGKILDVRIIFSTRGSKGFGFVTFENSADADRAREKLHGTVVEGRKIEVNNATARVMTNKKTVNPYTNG

B1: CUCAAAA (DNA:RNA)
RNA: GGGAGACCGGAAUUCAGAUUGUCCCUCAAAAUUAAAUCCCGUCGUAGCCACCA
DNA 1: CAATCTGAATTCCGGTCTCCC
DNA 2: TGGTGGCTACGACGGGATT
B2: UUGUUGU (DNA:RNA)
RNA: B1 RNA with C25U, C27G, A28U, A29U, A30G, A31U
DNA 1: CAATCTGAATTCCGGTCTCCC
DNA 2: TGGTGGCTACGACGGGATT
B3: GUACGUG (DNA:RNA)
RNA: B1 RNA with C25G, C27A, A28C, A29G, A30U, A31G
DNA 1: CAATCTGAATTCCGGTCTCCC
DNA 2: TGGTGGCTACGACGGGATT
B4: UUGUCGU (DNA:RNA)
RNA: B1 RNA with C25U, C27G, A28U, A29C, A30G, A31U
DNA 1: CAATCTGAATTCCGGTCTCCC
DNA 2: TGGTGGCTACGACGGGATT
B5: UCGUUUU (DNA:RNA)
RNA: GGGAGACCGGAAUUCAGAUUGUCCUCGUUUUUUAAAUCCCGUCGUAGCCACCA
DNA 1: CAATCTGAATTCCGGTCTCCC
DNA 2: TGGTGGCTACGACGGGATT
B6: GUCCGUG (DNA:RNA)
RNA: B1 RNA with C25G, A28C, A29G, A30U, A31G
DNA 1: CAATCTGAATTCCGGTCTCCC
DNA 2: TGGTGGCTACGACGGGATT
B7: UCGUCGU (DNA:RNA)
RNA: B5 RNA with U29C, U30G
DNA 1: CAATCTGAATTCCGGTCTCCC
DNA 2: TGGTGGCTACGACGGGATT
B8: GUGUGUG (DNA:RNA)
RNA: B5 RNA with U25G, C26U, U29G, U31G
DNA 1: CAATCTGAATTCCGGTCTCCC
DNA 2: TGGTGGCTACGACGGGATT
B9: UUGUUUG (DNA:RNA)
RNA: B5 RNA with C26U, U31G
DNA 1: CAATCTGAATTCCGGTCTCCC
DNA 2: TGGTGGCTACGACGGGATT
B10: UUGUACG (DNA:RNA)
RNA: B5 RNA with C26U, U29A, U30C, U31G
DNA 1: CAATCTGAATTCCGGTCTCCC
DNA 2: TGGTGGCTACGACGGGATT
B11: GUGUCCC (DNA:RNA)
RNA: B5 RNA with U25G, C26U, U29C, U30C, U31C
DNA 1: CAATCTGAATTCCGGTCTCCC
DNA 2: TGGTGGCTACGACGGGATT
B12: GUGUACG (DNA:RNA)
RNA: B1 RNA with C25G, C27G, A28U, A30C, A31G
DNA 1: CAATCTGAATTCCGGTCTCCC
DNA 2: TGGTGGCTACGACGGGATT
B13: UCGUUUG (DNA:RNA)
RNA: B5 RNA with U31G
DNA 1: CAATCTGAATTCCGGTCTCCC
DNA 2: TGGTGGCTACGACGGGATT
B14: UUAGCGG (DNA:RNA)
RNA: B1 RNA with C25U, C27A, A28G, A29C, A30G, A31G
DNA 1: CAATCTGAATTCCGGTCTCCC
DNA 2: TGGTGGCTACGACGGGATT
B15: AGAGGUC (DNA:RNA)
RNA: B5 RNA with U25A, C26G, G27A, U28G, U29G, U31C
DNA 1: CAATCTGAATTCCGGTCTCCC
DNA 2: TGGTGGCTACGACGGGATT
B16: CCAGAUU (DNA:RNA)
RNA: B5 RNA with U25C, G27A, U28G, U29A
DNA 1: CAATCTGAATTCCGGTCTCCC
DNA 2: TGGTGGCTACGACGGGATT
B17: UUCCUGU (DNA:RNA)
RNA: B5 RNA with C26U, G27C, U28C, U30G
DNA 1: CAATCTGAATTCCGGTCTCCC
DNA 2: TGGTGGCTACGACGGGATT
B18: GGACAAA (DNA:RNA)
RNA: B1 RNA with C25G, U26G, C27A, A28C
DNA 1: CAATCTGAATTCCGGTCTCCC
DNA 2: TGGTGGCTACGACGGGATT
B19: CCCAACC (DNA:RNA)
RNA: B1 RNA with U26C, A30C, A31C
DNA 1: CAATCTGAATTCCGGTCTCCC
DNA 2: TGGTGGCTACGACGGGATT
B20: GCCACAA (DNA:RNA)
RNA: B1 RNA with C25G, U26C, A29C
DNA 1: CAATCTGAATTCCGGTCTCCC
DNA 2: TGGTGGCTACGACGGGATT
B21: UGUAAGU (DNA:RNA)
RNA: B1 RNA with C25U, U26G, C27U, A30G, A31U
DNA 1: CAATCTGAATTCCGGTCTCCC
DNA 2: TGGTGGCTACGACGGGATT
B22: UCAGUAU (DNA:RNA)
RNA: B5 RNA with G27A, U28G, U30A
DNA 1: CAATCTGAATTCCGGTCTCCC
DNA 2: TGGTGGCTACGACGGGATT
B23: AUUAGAG (DNA:RNA)
RNA: B1 RNA with C25A, C27U, A29G, A31G
DNA 1: CAATCTGAATTCCGGTCTCCC
DNA 2: TGGTGGCTACGACGGGATT
B24: CCAGAGU (DNA:RNA)
RNA: B1 RNA with U26C, C27A, A28G, A30G, A31U
DNA 1: CAATCTGAATTCCGGTCTCCC
DNA 2: TGGTGGCTACGACGGGATT
B25: CGUUUUG (DNA:RNA)
RNA: B5 RNA with U25C, C26G, G27U, U31G
DNA 1: CAATCTGAATTCCGGTCTCCC
DNA 2: TGGTGGCTACGACGGGATT
B26: GAGUUGU (DNA:RNA)
RNA: B5 RNA with U25G, C26A, U30G
DNA 1: CAATCTGAATTCCGGTCTCCC
DNA 2: TGGTGGCTACGACGGGATT
B27: GUGUCGU (DNA:RNA)
RNA: B5 RNA with U25G, C26U, U29C, U30G
DNA 1: CAATCTGAATTCCGGTCTCCC
DNA 2: TGGTGGCTACGACGGGATT
B28: GAGUUUG (DNA:RNA)
RNA: B5 RNA with U25G, C26A, U31G
DNA 1: CAATCTGAATTCCGGTCTCCC
DNA 2: TGGTGGCTACGACGGGATT
B29: GUUGUGU (DNA:RNA)
RNA: B5 RNA with U25G, C26U, G27U, U28G, U30G
DNA 1: CAATCTGAATTCCGGTCTCCC
DNA 2: TGGTGGCTACGACGGGATT
B30: GUCGUGU (DNA:RNA)
RNA: B1 RNA with C25G, A28G, A29U, A30G, A31U
DNA 1: CAATCTGAATTCCGGTCTCCC
DNA 2: TGGTGGCTACGACGGGATT
B31: UUGUGUA (DNA:RNA)
RNA: B5 RNA with C26U, U29G, U31A
DNA 1: CAATCTGAATTCCGGTCTCCC
DNA 2: TGGTGGCTACGACGGGATT
B32: GUGUAUA (DNA:RNA)
RNA: B1 RNA with C25G, C27G, A28U, A30U
DNA 1: CAATCTGAATTCCGGTCTCCC
DNA 2: TGGTGGCTACGACGGGATT
B33: GUGUUUG (DNA:RNA)
RNA: B5 RNA with U25G, C26U, U31G
DNA 1: CAATCTGAATTCCGGTCTCCC
DNA 2: TGGTGGCTACGACGGGATT
B34: GUCCGAG (DNA:RNA)
RNA: B1 RNA with C25G, A28C, A29G, A31G
DNA 1: CAATCTGAATTCCGGTCTCCC
DNA 2: TGGTGGCTACGACGGGATT
B35: GUGUGUA (DNA:RNA)
RNA: B5 RNA with U25G, C26U, U29G, U31A
DNA 1: CAATCTGAATTCCGGTCTCCC
DNA 2: TGGTGGCTACGACGGGATT
B36: GUUUGUG (DNA:RNA)
RNA: B5 RNA with U25G, C26U, G27U, U29G, U31G
DNA 1: CAATCTGAATTCCGGTCTCCC
DNA 2: TGGTGGCTACGACGGGATT

Target: T1, RBFOX1 RRM RbFoxmut (Fox-RRM*)
Assay: EMSA; HiTS-Eq, 1 nM pool, 10 min; buffer printed only for the single-RNA assays: 10 mM Tris pH 7.5, 150 mM NaCl, 3.4 mM EDTA, 0.001% NP-40, 30 C
Details: tags: His6 N-terminal (pET28a); label: 5' 32P
In short: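 Purified RbFox RRM (wild type or mutant) was equilibrated for 10 min in 50 µL with 1 nM of a 5′-radiolabelled pool of RNA with 7 randomized nucleotides, its flanks annealed to DNA oligonucleotides, across increasing protein concentrations. Free RNA was separated by 8% native PAGE, excised, reverse-transcribed, PCR-barcoded and sequenced on an Illumina HiSeq 2500. Relative association constants came from read-count changes of each variant against the control reaction, normalised to the cognate motif.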

| Binder | binding signal |
| --- | --- |
| B1 | 0.0819 KA relative to UGCAUGU |
| B2 | 0.21 KA relative to UGCAUGU |
| B3 | 0.188 KA relative to UGCAUGU |
| B4 | 0.132 KA relative to UGCAUGU |
| B5 | 0.0973 KA relative to UGCAUGU |
| B6 | 0.146 KA relative to UGCAUGU |
| B7 | 0.109 KA relative to UGCAUGU |
| B8 | 0.532 KA relative to UGCAUGU |
| B9 | 0.709 KA relative to UGCAUGU |
| B10 | 0.261 KA relative to UGCAUGU |
| B11 | 0.101 KA relative to UGCAUGU |
| B12 | 0.441 KA relative to UGCAUGU |
| B13 | 0.396 KA relative to UGCAUGU |
| B14 | 0.0965 KA relative to UGCAUGU |
| B15 | 0.108 KA relative to UGCAUGU |
| B16 | 0.0808 KA relative to UGCAUGU |
| B17 | 0.0952 KA relative to UGCAUGU |
| B18 | 0.0761 KA relative to UGCAUGU |

| Binder | binding signal |
| --- | --- |
| B19 | 0.0535 KA relative to UGCAUGU |
| B20 | 0.0608 KA relative to UGCAUGU |
| B21 | 0.118 KA relative to UGCAUGU |
| B22 | 0.116 KA relative to UGCAUGU |
| B23 | 0.146 KA relative to UGCAUGU |
| B24 | 0.126 KA relative to UGCAUGU |
| B25 | 0.133 KA relative to UGCAUGU |
| B26 | 0.138 KA relative to UGCAUGU |
| B27 | 0.164 KA relative to UGCAUGU |
| B28 | 0.361 KA relative to UGCAUGU |
| B29 | 0.224 KA relative to UGCAUGU |
| B30 | 0.187 KA relative to UGCAUGU |
| B31 | 0.315 KA relative to UGCAUGU |
| B32 | 0.166 KA relative to UGCAUGU |
| B33 | 0.68 KA relative to UGCAUGU |
| B34 | 0.129 KA relative to UGCAUGU |
| B35 | 0.371 KA relative to UGCAUGU |
| B36 | 0.462 KA relative to UGCAUGU |
